For 20 compounds, growth results are on record in PubChem BioAssay (NCI).

Holding throughout (assay): NCI-60 one-dose screen, 48 h (100 = growth as untreated, 0 = no growth, -100 = all killed)
Conditions in all cases: 10 µM unless noted

Assay [1] relates to NCI-H23 lung.
The test system of assay [2] is NCI-H226 lung.
In assay [3] the test system is NCI-H322M lung.
Assay [4] concerns HOP-62 NSCLC.
For assay [5], the system named is NCI-H460 lung.
Assay [6] relates to HOP-92 NSCLC.
The subject of assay [7] is NCI-H522 lung.
The subject of assay [8] is A549/ATCC NSCLC.
The subject of assay [9] is 786-0 renal.
Assay [10] deals with COLO 205 colon.

The panel holds about 83,000 compounds, 20% with a hit somewhere; the sample as a whole holds those more often.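 Method: cells in 96-well plates; compound added at one concentration; 48 h incubation; percent growth measured; values under 10 scored active.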 A number with no mark means an inactive call. Activity calls are given as the source filed them.

For `CCOC(=O)c1c(NC(=O)c2ccccc2)sc2c(O)c(CN(CC)CC)ccc12`, the growth is 2.37% (active) in assay [1]; -21.7% (active) in [2]; 50.6% in assay [3]; -17.2% (active) in assay [4]; 4.01% (active) in assay [5]; 46.3% in assay [6]. Also, the growth was -45.3% (active) in assay [7], 11.4% in assay [8], 18.5% in [9] and -74.7% (active) in [10].
As for `Cc1ccc(N=CNN=C(N)N)cc1`, the growth in assay [1] was 106%; in [2], 92%; in assay [3], 111%; in [4], 102%; in [5] it was 120%; in assay [6], 109%. Besides, the growth is 95.4% in assay [7], 100% in assay [8], 115% in assay [9] and 113% in [10].
In the case of `COc1c(-c2cc(-c3ccc(C)o3)[nH]c(=O)n2)c(O)cc2occc12`, the growth in assay [1] is 68.8%; in [2] it was 67.3%; in [3], 90.7%; in [4], 52.1%; in assay [5], 44.4%; in [6] it was 67.3%. The growth in assay [7] was 36.1%; in assay [8] it was 47.1%; in assay [9], 93.9%; in [10] it was 104%.
`COc1ccc(-c2nc(-c3cc(OC)cc(OC)c3)[nH]c2-c2ccc(OC)cc2)cc1`: the growth in assay [1] is 39.1%; in assay [2], 48.7%; in assay [3] it was 60.6%; in assay [4], 91.8%; in [5] it was 48%; in [6], 23.7%. Moreover, the growth in assay [7] is 20.9%; in [8], 46.7%; in assay [9] it was 63.8%; in assay [10] it was 34.2%.
As for `COc1ccc(/C(=C\c2cc(OC)c(OC)c(OC)c2)C(=O)Nc2nc3ccc(Cl)cc3s2)cc1`, the growth was 94.4% in assay [1]; 83.2% in [2]; 82.5% in assay [3]; 94.9% in assay [4]; 117% in assay [5]; 86.8% in assay [6]. For the same compound, the growth is 74.9% in assay [7], 81% in [8], 91.3% in assay [9] and 108% in assay [10].
`C#CC[C@@H]1C[C@]2(C)[C@H]3CC[C@@H]4[C@H]5C(C(=C)C)CC[C@]5(C(=O)NCCCCN)CC[C@@]4(C)[C@]3(C)CC[C@H]2C(C)(C)[C@H]1OC(C)=O` (stereo not given in full): the growth is 11.7% in assay [1]; 96.1% in [2]; 60.4% in assay [3]; 105% in [4]; -56.5% (active) in [5]; 42.2% in assay [6]. The growth was -64.4% (active) in assay [7], -54.1% (active) in assay [8], -87.5% (active) in [9] and -71.6% (active) in [10].
With `Clc1cn2cc(-c3ccc(Cl)c(Cl)c3Cl)nc2s1`, the growth in assay [1] is 92.7%; in [2], 90.1%; in assay [3], 91.9%; in assay [4], 86.7%; in assay [5], 109%; in [6] it was 85.8%. Besides, the growth is 91.4% in [7], 103% in assay [8], 99.9% in [9] and 106% in assay [10].
For `O=S(=O)(NCC[C@@H]1C[C@H]1c1ccc2ccccc2c1)c1ccc(C(F)(F)F)cc1`, the growth in [1] is 84.9%; in [2], 86.1%; in [3] it was 100%; in assay [4] it was 105%; in [5], 96.1%; in assay [6], 91.4%. For the same compound, the growth was 83.8% in assay [7], 85.3% in [8], 96.3% in assay [9] and 105% in assay [10].
`O=C1Cc2c([nH]c3ccc([N+](=O)[O-])cc23)-c2ccccc2N1`: the growth is 2.05% (active) in assay [1]; 27.1% in assay [2]; 18.3% in assay [3]; 17.8% in assay [4]; 6.76% (active) in [5]; -17.1% (active) in assay [6]. For the same compound, the growth is 0.987% (active) in assay [7], 18.5% in assay [8], 7.56% (active) in assay [9] and -58.1% (active) in assay [10].
As for `COc1ccccc1NC(=O)OCC12COCN1COC2`, the growth is 100% in [1]; 99% in assay [2]; 107% in assay [3]; 104% in [4]; 104% in assay [5]; 105% in assay [6]. For the same compound, the growth is 100% in [7], 92.9% in [8], 103% in [9] and 108% in assay [10].
Turning to `O=C1OCC2=C1C(c1cccc(Br)c1)c1cc3c(cc1N2CCO)OCCO3` (stereo not given), the growth is 27.5% in assay [1]; -4.52% (active) in [2]; 35% in assay [3]; 28.7% in assay [4]; 0.468% (active) in [5]; 25.2% in [6]. Moreover, the growth in assay [7] was -11.5% (active); in assay [8] it was 13.5%; in [9], 21.8%; in [10] it was -24.5% (active).
In the case of `COc1cc(CN2CCO[C@H](COc3cccc(F)c3)C2)ccc1Cl`, the growth in assay [1] is 48.8%; in assay [2] it was 59.7%; in assay [3] it was 73.3%; in assay [4], 33.4%; in [5], 24.8%; in assay [6], 48.6%. Further, the growth was 30.7% in assay [7], 29.3% in [8], 52% in assay [9] and 12.5% in [10].
In the case of `Fc1ccc(-c2ccnc3nc(-c4ccncc4)nn23)cc1`, the growth in assay [1] was 112%; in assay [2], 102%; in assay [3], 99.4%; in assay [4], 113%; in assay [5], 104%; in assay [6], 120%. In addition, the growth in assay [7] is 107%; in assay [8], 98.4%; in assay [9], 88.8%; in assay [10], 108%.
Regarding `COc1cc(C2CC(c3ccc(Nc4ccnc5cc(Cl)ccc45)cc3)=NN2c2ccccc2)cc(OC)c1OC` (stereo not given), the growth in [1] is 84.4%; in [2] it was 83.6%; in [3], 91.2%; in assay [4], 72.8%; in assay [5], 68.9%; in assay [6], 52.5%. The growth in assay [7] is 53%; in assay [8] it was 64.6%; in assay [9], 76.1%; in assay [10], 74.1%.
`COc1cc(C2C=C(C)N=C3SC=NN32)cc(OC)c1OC` (stereo not given): the growth is 100% in [1]; 108% in [2]; 112% in assay [3]; 102% in assay [4]; 108% in [5]; 91.4% in [6]. Besides, the growth in [7] is 104%; in assay [8] it was 101%; in [9], 112%; in assay [10], 115%.
With `COc1cc(/C=C/c2ccc3c(Br)cc(Br)c(O)c3n2)ccc1O`, the growth is 36.9% in assay [1]; 67.7% in assay [2]; 40.5% in assay [3]; 33% in assay [4]; 3.91% (active) in [5]; 16.6% in [6]. The growth in assay [7] was -38.2% (active); in [8], 14.2%; in [9], 32.6%; in [10], 58%.
On to `O=[N+]([O-])c1cc(F)c2cccnc2c1O`, for which the growth was 87.8% in assay [1]; 102% in assay [2]; 100% in assay [3]; 97.1% in [4]; 92.1% in [5]; 104% in [6]. In addition, the growth in [7] is 60.8%; in assay [8] it was 105%; in assay [9], 102%; in assay [10] it was 104%.
As for `CC1=NN(c2cccc(S(N)(=O)=O)c2)C(=O)C1`, the growth in [1] is 87.8%; in assay [2] it was 90.3%; in [3], 96.9%; in assay [4] it was 97.7%; in [5], 103%; in assay [6], -30.8% (active). Also, the growth in assay [7] is 113%; in assay [8], 87.4%; in assay [9], 100%; in [10], 108%.
Consider `CCCCCCCCCCCCCCCCCC1=NC(C)(C)CN1C(C)(C)CO`, for which the growth was -14.5% (active) in assay [1]; 22.9% in [2]; 16.3% in assay [3]; -100% (active) in assay [4]; -100% (active) in assay [5]; -6.66% (active) in assay [6]. The growth in [7] is -84.8% (active); in assay [8], -93.8% (active); in assay [9], -37.5% (active); in [10], -99.8% (active).
Regarding `CC(C)(C)CC(C)(C)NCc1cc(C(C)(C)C)cc(CNC(C)(C)CC(C)(C)C)c1O`, the growth in assay [1] is 38.7%; in [2], 72.7%; in assay [3], 83.3%; in [4], 69.4%; in assay [5], 50.8%; in assay [6], -1.38% (active). For the same compound, the growth is 8.73% (active) in assay [7], 67.6% in assay [8], 71.1% in assay [9] and 0.858% (active) in [10].
